Each structure is given as a SMILES string. This is part of a sample that, as a whole, favours compounds with a hit. Of some 83,000 tested, about 20% had one in any assay.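 96-well plates, one dose, 48 hours. Percent growth reported; active if below 10.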 Values without a mark were called inactive. Activity calls are given as the source filed them.

The record followed here is PubChem BioAssay (NCI).

Among the test systems are NCI-H23 lung; NCI-H226 lung; NCI-H322M lung; HOP-62 NSCLC; NCI-H460 lung; NCI-H522 lung; A549/ATCC NSCLC; 786-0 renal; COLO 205 colon; HOP-92 NSCLC.
What all share (assay): NCI-60 one-dose screen, 48 h (100 = growth as untreated, 0 = no growth, -100 = all killed)
What all share (conditions): 10 µM unless noted

As for `COc1ccc(/C=C(\C#N)n2nnc3cc(F)c(F)cc32)cc1`, the growth in the assay on NCI-H23 lung was 74.7%; in the assay on NCI-H226 lung it was 101%; in the assay on NCI-H322M lung, 72.6%; in the assay on HOP-62 NSCLC, 49.6%; with NCI-H460 lung, 87.8%; in the assay on NCI-H522 lung it was 12.7%. Further, the growth in the assay with A549/ATCC NSCLC was 51.7%; in the assay with 786-0 renal it was 60.8%; with COLO 205 colon it was 38.2%.
Consider `O=C(Nc1nc2ccc(C(=O)N3CCN(/C=C/c4ccccc4)CC3)cc2s1)c1ccc(NCCc2ccccc2)c([N+](=O)[O-])c1`, for which the growth in the assay with NCI-H23 lung is 51%; with NCI-H226 lung, 62.1%; in the assay on NCI-H322M lung, 82.8%; with HOP-62 NSCLC, 58.4%; in the assay on NCI-H460 lung it was 16.5%; in the assay on NCI-H522 lung, 48.3%. Besides, the growth with A549/ATCC NSCLC is 55.2%; with 786-0 renal it was 69.7%; with COLO 205 colon, 18.5%.
Take `CCC(=O)Oc1ccc(-c2ccccc2)cc1Br`: the growth was 101% in the assay with NCI-H23 lung; 96.1% in the assay with NCI-H226 lung; 111% in the assay with NCI-H322M lung; 104% in the assay on HOP-62 NSCLC; 98.8% with NCI-H460 lung; 87.7% in the assay on HOP-92 NSCLC. Also, the growth in the assay on NCI-H522 lung is 108%; in the assay with A549/ATCC NSCLC, 105%; in the assay with 786-0 renal it was 105%; in the assay with COLO 205 colon, 109%.
On to `C=C1C(=O)O[C@H]2[C@H]1CC/C(COC(=O)c1cc3ccccc3s1)=C\CC[C@@]1(C)O[C@@H]21`, for which the growth in the assay with NCI-H23 lung is -46.4% (active); in the assay on NCI-H226 lung, -51.1% (active); with NCI-H322M lung, -25.8% (active); in the assay with HOP-62 NSCLC, -61.6% (active); with NCI-H460 lung it was -57.3% (active); with NCI-H522 lung it was -70.1% (active). Further, the growth is -51.1% (active) in the assay with A549/ATCC NSCLC, -83.4% (active) with 786-0 renal and -71.3% (active) with COLO 205 colon.
As for `CCc1ccc(CCCC(=O)O)cc1`, the growth in the assay on NCI-H23 lung was 96.5%; with NCI-H226 lung, 95.1%; in the assay on NCI-H322M lung, 101%; in the assay with HOP-62 NSCLC, 87%; in the assay with NCI-H460 lung, 108%; in the assay with NCI-H522 lung, 89.9%. The growth in the assay on A549/ATCC NSCLC is 97.7%; with 786-0 renal, 95.4%; in the assay with COLO 205 colon, 112%.
On to `CCCCNC(=O)Oc1ccc(/C(=C(/C)Cc2ccc(OC)cc2)c2ccc(OCCN(CC)CC)cc2)cc1`, for which the growth in the assay on NCI-H23 lung was 97%; in the assay on NCI-H226 lung, 101%; in the assay on NCI-H322M lung it was 84.9%; with HOP-62 NSCLC it was 91.5%; in the assay on NCI-H460 lung, 53.3%; in the assay with NCI-H522 lung, 85.3%. The growth in the assay with A549/ATCC NSCLC is 61.2%; in the assay on 786-0 renal, 69%; in the assay with COLO 205 colon, 46.8%.
Regarding `Cc1ccc(C(=O)c2ccc(CC(=O)N/N=C/c3ccccc3O)n2C)cc1`, the growth in the assay on NCI-H23 lung is 82.9%; in the assay on NCI-H226 lung, 97%; with NCI-H322M lung it was 78.9%; in the assay on HOP-62 NSCLC it was 76%; with NCI-H460 lung, 76.6%; in the assay with NCI-H522 lung, 75.2%. The figures for the growth in the assay with A549/ATCC NSCLC, in the assay with 786-0 renal and with COLO 205 colon were 86.1%, 96.8% and 101%, respectively.
On to `CN1CCN(C(=O)c2ccc(NC(=O)c3cc4c(nn3)NCCN4Cc3cc(Cl)ccc3Cl)cc2)CC1`, for which the growth was 74.3% in the assay on NCI-H23 lung; 36.8% with NCI-H226 lung; 95.8% in the assay with NCI-H322M lung; 82.3% in the assay on HOP-62 NSCLC; 53.4% in the assay with NCI-H460 lung; 36.1% in the assay with NCI-H522 lung. For the same compound, the growth was 55.2% with A549/ATCC NSCLC, 75.2% in the assay on 786-0 renal and 71.1% in the assay with COLO 205 colon.
`N=C(N)c1ccc(-c2ccc(-c3ccc(Cl)c(Cl)c3)s2)nc1`: the growth is 67.6% in the assay on NCI-H23 lung; 86.9% in the assay with NCI-H226 lung; -5.24% (active) in the assay on NCI-H322M lung; 36.6% in the assay with HOP-62 NSCLC; -61.6% (active) in the assay with NCI-H460 lung; -34.5% (active) in the assay on NCI-H522 lung. Also, the figures for the growth in the assay with A549/ATCC NSCLC and in the assay on 786-0 renal were -45.6% (active) and -25.8% (active), respectively.
`COc1ccc(-c2cc(-c3cccnc3)nc3sc4c(=O)[nH]c(-c5ccc(Cl)cc5)nc4c23)cc1OC`: the growth with NCI-H23 lung is 98.8%; in the assay on NCI-H226 lung, 79.1%; in the assay on NCI-H322M lung, 104%; with HOP-62 NSCLC it was 88.3%; with NCI-H460 lung, 90.9%; in the assay with HOP-92 NSCLC it was 75.1%. Further, the growth was 78.6% in the assay on NCI-H522 lung, 82.8% with A549/ATCC NSCLC, 89.2% with 786-0 renal and 91.2% in the assay on COLO 205 colon.
For the compound `COc1ccc(/C=C(\C#N)n2nnc3ccc(Cl)cc32)cc1`, the growth in the assay with NCI-H23 lung is 71%; with NCI-H226 lung it was 105%; in the assay on NCI-H322M lung it was 80.8%; in the assay on HOP-62 NSCLC, 111%; in the assay on NCI-H460 lung, 83.9%; in the assay with HOP-92 NSCLC, 74.2%. The growth in the assay on NCI-H522 lung was 17.8%; in the assay with A549/ATCC NSCLC, 58.9%; in the assay with 786-0 renal, 39.8%; in the assay with COLO 205 colon it was 83.1%.
As for `O=C(CN1CCOCC1)Nc1nc(-c2cc3ccccc3oc2=O)cs1`, the growth in the assay on NCI-H23 lung is 111%; in the assay with NCI-H226 lung it was 88.2%; in the assay with NCI-H322M lung, 100%; in the assay on HOP-62 NSCLC, 96.9%; in the assay with NCI-H460 lung, 103%; in the assay on NCI-H522 lung, 98.7%. In addition, the results for the growth with A549/ATCC NSCLC and with 786-0 renal were 105% and 103%, respectively.
Turning to `C=C(C)[C@@H]1CCC[C@]2(COS(=O)(=O)c3ccc(C)cc3)CC[C@]3(C)[C@@H](CC[C@@H]4[C@@]5(C)CCCNC(C)(C)[C@@H]5CC[C@]43C)[C@@H]12`, the growth is 25.7% in the assay on NCI-H23 lung; 82.1% in the assay on NCI-H226 lung; 39.7% in the assay with NCI-H322M lung; 69% in the assay with HOP-62 NSCLC; -49.1% (active) in the assay with NCI-H460 lung; -41% (active) with NCI-H522 lung. Besides, the growth in the assay with A549/ATCC NSCLC is -12% (active); in the assay on 786-0 renal it was -77.5% (active); in the assay on COLO 205 colon, -86.1% (active).
